Test results taken from PubChem BioAssay (NCI).
Where “and” joins values, the source holds several entries; their conditions need not be identical. Identical values can stand only once. About 83,000 compounds went through this panel and 20% of them were active in at least one assay; those are over-represented in the sample as a whole.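 Step 1: grow cells in 96-well plates. Step 2: add test compound at a single concentration. Step 3: incubate 48 h. Step 4: record percent growth.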 Calls of active or inactive are those of the source. How the source made its calls: active means growth percent below 10; inactive means the rest.

Key:
Experiment in all cases: NCI-60 one-dose screen, 48 h (100 = growth as untreated, 0 = no growth, -100 = all killed)
Details in all cases: 10 µM unless noted
[1] = test system: HCT-15 colon
[2] = test system: SNB-75 CNS
[3] = test system: SNB-19 CNS
[4] = test system: U251 CNS
[5] = test system: PC-3 prostate
[6] = test system: SK-MEL-5 melanoma
[7] = test system: UACC-62 melanoma
[8] = test system: LOX IMVI melanoma
[9] = test system: SK-MEL-28 melanoma
[10] = test system: HT29 colon

Measured: growth

O=C1CCCCN1CCCCC#Cc1cccc(C#Cc2cccnc2)c1
inactive: [1] 44.7% | [2] 79.5% | [3] 78.3% | [4] 72.4% | [5] 61.5% | [6] 62.6% | [7] 36.3% | [8] 95.8% | [9] 107%

C/C=C(\C)C(=O)N[C@H]1CC[C@]2(C)C3CC[C@@]4(C)C(CC[C@@H]4C(C)N(C)C)C3CCC2[C@H]1OC(C)=O (some centres not stated)
active: [1] -78.4% | [2] -50% | [3] -58.7% | [4] -66.1% | [5] 0.354% | [6] -100% | [7] -51.7% | [8] -78.8% | [9] -97.5%

COCCOc1cc2ncnc(N3CCN(S(=O)(=O)c4ccccc4Cl)CC3)c2cc1OCCOC
inactive: [1] 52.3% | [2] 88.2% | [3] 86.1% | [4] 90.1% | [5] 71.2% | [6] 58.8% | [7] 61% | [8] 83.1% | [9] 82.8%

C[C@]12CCc3c(ccc4cc(O)ccc34)[C@@H]1C[C@H](O)[C@@H]2O
inactive: [1] 108% | [2] 116% | [3] 95% | [4] 101% | [5] 78.5% | [6] 102% | [7] 88.6% | [8] 93.3% | [9] 110%

O=c1ccc2nc(-c3ccccn3)nn(-c3ccccc3)c-2c1
active: [1] -48%
inactive: [2] 98.4% | [3] 98.9% | [4] 98.3% | [5] 89% | [6] 36% | [7] 72.7% | [8] 11.7% | [9] 70.7%

COc1cc2cc(NCc3ccncc3)nc(C)c2cc1OC
inactive: [1] 82.9% | [2] 97% | [3] 93.8% | [4] 78.5% | [5] 77.8% | [6] 95.2% | [7] 97.8% | [8] 88% | [9] 99.2%

Nc1nc(N)c2c(n1)NC(c1cccc(Nc3ccnc4cc(C(F)(F)F)ccc34)c1)CC(c1ccc(F)cc1)=N2 (configuration not stated)
inactive: [1] 21.3% | [2] 47.1% | [3] 61.3% | [4] 33.6% | [5] 34.4% | [6] 30.4% | [7] 71.4% | [8] 40.5% | [9] 79.2%

C=C1CCC2C3(C)COC(c4ccc(NC(C)=O)cc4)OC3CCC2(C)C1C/C=C1/C(=O)OCC1O (configuration not stated)
inactive: [1] 63.3% | [2] 63.9% | [3] 83.6% | [4] 54.7% | [5] 42.2% | [6] 29% | [7] 81% | [8] 55.4% | [9] 88.6%

CCOC(=O)C1=C(C)N=C2SC=C(c3ccc(F)cc3)N2[C@H]1c1cn(-c2ccccc2)nc1-c1ccc(Cl)cc1
inactive: [1] 92.9% | [2] 78.2% | [3] 92.1% | [4] 88% | [5] 80.7% | [6] 96.4% | [7] 81.6% | [8] 95.7% | [9] 106%

CCCCCCCCCCCCCCCCCCn1cc(COc2ccc(C=O)cc2)nn1
inactive: [1] 95.9% | [10] 91.6% | [2] 104% | [3] 97.5% | [4] 107% | [6] 103% | [7] 91.2% | [8] 85.5% | [9] 109%

COc1ccc(-c2csc(NC(=O)CN3CCN(CCO)CC3)n2)cc1NS(=O)(=O)c1cccc2c(N(C)C)cccc12
active: [8] -57.9% | [9] -2.57%
inactive: [1] 39.6% | [2] 78.2% | [3] 74.3% | [4] 29.5% | [5] 72.7% | [6] 58.5% | [7] 89%

Clc1nccc2c(-c3csc(-c4c[nH]c5ccc(Br)cc45)n3)c[nH]c12
inactive: [2] 21% | [3] 44.6% | [5] 19.9% | [6] 47.2% | [7] 17%
active: [1] -49.4% | [4] -2.09% | [8] -31.9% | [9] -8.62%

O=C(CN1C(=O)S/C(=C\C(Cl)=C\c2ccccc2)C1=O)NC1C=CS(=O)(=O)C1 (configuration not stated)
inactive: [2] 19% | [3] 40.4% | [4] 16.9% | [5] 19.7% | [6] 17.1%
active: [1] -18.1% | [7] -19.2% | [8] -73.5% | [9] -9.63%

S=c1nc(CS)[nH]c2ccccc12
inactive: [1] 93.2% | [2] 86.7% | [3] 92.5% | [4] 96.7% | [5] 93.9% | [6] 95.7% | [7] 90.6% | [8] 91% | [9] 105%

Cc1ccc(/C=C(\C#N)c2cc3ccccc3[nH]2)cc1
inactive: [1] 27.1% | [2] 54.1% | [3] 55.4% | [4] 38% | [5] 71.1% | [6] 52% | [7] 22.7% | [8] 43.4% | [9] 72.1%

O=C(CCCCCCCCC(=O)N/N=C\c1ccccc1O)N/N=C\c1ccccc1O
active: [6] -59.8% | [7] -7.2%
inactive: [1] 22.1% | [2] 37.5% | [3] 24.1% | [4] 15.2% | [5] 31.5% | [8] 10.8% | [9] 35.6%

NC1=CC(=O)c2cccnc2C1=O
active: [2] -81.2% | [3] 6.26% | [4] -82% | [6] -97.8% | [7] -90.5% | [8] -74.3% | [9] -73.7%
inactive: [1] 19.9% | [5] 15.4%

CC[C@]1(O)CC2CN(CCc3c([nH]c4ccccc34)C(C(=O)OC)(c3cc4c(cc3OC)N(C=O)[C@H]3[C@@](O)(C(=O)OC)[C@H](OC(C)=O)[C@]5(CC)[C@@H]6C[C@@H]6CN6CC[C@]43[C@@H]65)C2)C1 (some centres not stated)
active: [4] 6.57% | [6] -49.4%
inactive: [1] 15.5% | [2] 10.8% | [3] 37.5% | [5] 17.9% | [7] 37.2% | [8] 26.6% | [9] 69.5%

Cc1n(Cc2ccc3ccccc3c2)c(Cl)c(Cl)[n+]1Cc1ccc2ccccc2c1
active: [2] -1.79% | [6] -79.4% | [7] -40.3%
inactive: [1] 92.5% | [3] 23.3% | [4] 19.8% | [5] 12.2% | [8] 27.8% | [9] 26.6%

OCCN1CCN(CC/C=C2\c3ccccc3Sc3ccc(Cl)cc32)CC1
inactive: [2] 60.2% and 133% | [3] 58.4% and 72.6% | [4] 27.6% and 28.6% | [5] 33.6% and 39.2%
active: [1] -38.8% and 8.86% | [6] -83.5% and -91.7% | [7] -93.8% and -68.5% | [8] -30.2% and 1.96% | [9] -100% and -78.1%

CC1=C2[C@@H](CC1)[C@]1(C)O[C@@](C(C)C)(C[C@H]1OC(=O)CO)[C@H]2OC(=O)C1CC1c1ccccc1 (some centres not stated)
inactive: [1] 96.8% | [2] 102% | [3] 88.5% | [4] 79.6% | [5] 62.6% | [6] 95% | [7] 53.3% | [8] 77% | [9] 114%

COc1ccc(CCNC(=O)COc2cc3c(Nc4ccc(F)c(Cl)c4)ncnc3cc2OC)cc1OC
inactive: [1] 91.2% | [2] 94.6% | [3] 84.2% | [4] 103% | [6] 92.5% | [7] 95.7% | [8] 90.1% | [9] 98.4%

C=C(CNCCc1ccc(O)cc1)[C@@H]1CC[C@]2(CO)CC[C@]3(C)[C@H](CC[C@@H]4[C@@]5(C)CCC(NCCc6ccc(O)cc6)C(C)(C)[C@@H]5CC[C@]43C)[C@@H]12 (some centres not stated)
active: [1] -86.9% | [2] -87.3% | [3] -85.4% | [4] -88.4% | [5] -75.6% | [6] -93.5% | [7] -88% | [8] -86.3% | [9] -87.6%

C=C(C)[C@@H]1CC[C@]2(C(=O)O)CC[C@]3(C)[C@H](CC[C@@H]4[C@@]5(C)CCC(N)C(C)(C)[C@@H]5CC[C@]43C)[C@@H]12 (some centres not stated)
active: [4] 5.5% | [7] -51.7% | [8] -51.1% | [9] -70.2%
inactive: [1] 29.4% | [2] 95.8% | [3] 28.1% | [5] 66.5% | [6] 61%

CCOc1nc(-c2ccccc2)cc2c(O)c(C(=O)N/N=C/c3ccc(N(C)C)cc3)[nH]c(=O)c12
inactive: [1] 117% | [2] 124% | [3] 133% | [4] 94.7% | [5] 88.9% | [6] 105% | [7] 98.2% | [8] 97.8% | [9] 98.5%

O=C(N/N=C/c1ccc(O)cc1O)c1cccc(Nc2ccnc(C(F)(F)F)c2)c1
active: [7] -8.61%
inactive: [1] 27.3% | [2] 32.2% | [3] 35.5% | [4] 32.1% | [5] 61% | [6] 33.7% | [8] 13.7% | [9] 31.1%

COc1cc(/C=C2\C(=O)N(CCCCn3c4ccccc4c(=O)c4ccccc43)c3ccccc32)cc(OC)c1O
inactive: [1] 36.3% | [2] 51.7% | [3] 62.7% | [4] 67.5% | [5] 39.9% | [6] 55.3% | [7] 37.5% | [8] 52.8% | [9] 68.5%

N=C1/C(=C2\NC3C=CC=CC3S2)C(c2ccc(Cl)cc2)C2C(=O)N(c3ccccc3)C(=S)N12 (configuration not stated)
inactive: [1] 110% | [2] 106% | [3] 96.6% | [4] 101% | [5] 94.3% | [6] 99.4% | [7] 94.1% | [8] 98.2% | [9] 103%

COc1ccc2c(c1)oc1c(C)c3c(c(C)c12)C(=O)N(Nc1ccccc1)C3=O
inactive: [1] 105% | [2] 94.5% | [3] 99% | [4] 108% | [5] 109% | [6] 100% | [7] 98.5% | [8] 100% | [9] 95.3%

NS(=O)(=O)c1ccc(C(=O)N=Nc2c(O)[nH]c3c(F)cccc23)cc1
inactive: [1] 105% | [2] 97.7% | [3] 97.4% | [4] 98.6% | [5] 94.9% | [6] 101% | [7] 99.6% | [8] 98% | [9] 105%

CCNC(=O)Oc1ccc(/C(=C(/C)Cc2ccc(OC)cc2)c2ccc(OCCN(CC)CC)cc2)cc1
inactive: [2] 80.8% | [3] 74.5% | [4] 33.9% | [5] 56.5%
active: [1] 2.84% | [6] -97.1% | [7] -16.4% | [8] -75.2% | [9] -60%

C/C(=C(\c1ccc(OCCN2CCOCC2)cc1)c1ccc(OC(=O)C2CCCCC2)cc1)c1ccc(Cl)cc1
inactive: [1] 97.7% | [2] 109% | [3] 100% | [4] 99.5% | [5] 68.2% | [6] 91.6% | [7] 87.9% | [8] 102% | [9] 99.1%
